Reference: PubChem BioAssay (Tox21)
Records with an inconclusive call do not appear. Calls of active or inactive are those of the source. Unless noted, calls come from the whole dose curve; as a rule, active = well fitted curve in the direction sought with a large enough effect in the repeat runs; inconclusive = weak or mixed curves; inactive = no such curve, though single readings can be large; an effect the other way counts as inactive or inconclusive.

How the values were obtained:
[1] = qHTS assay to identify small molecule antagonists of the estrogen receptor beta (ER-beta) signaling pathway - cell viability counter screen (AID 1259382);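 note: HEK293T cells carrying ER-beta-UAS-bla reporter stimulated with estradiol; series mostly up to about 92 µM; nearly all actives have a fitted effect of over 55% in size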
In short: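 ER-beta-UAS-bla HEK293T cells in 2% charcoal-stripped FBS medium, treated with compound plus 1 nM 17-beta-estradiol for 16 h at 37C. Viability read by CellTiter-Glo luminescence after 30 min at room temperature in the same wells.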

[2] = qHTS assay to identify small molecule agonists or antagonists of the thyroid stimulating hormone receptor (TSHR) signaling pathway - wild type cell line counter screen (AID 1259384; calls by dose curve)
In short: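 Wild-type Hek293 cells, 800/well, 18 h at 37C, then compound with Ro20-1724 for 30 min RT. cAMP by HTRF (cAMP-d2/anti-cAMP cryptate), 1 h RT, fluorescence read. 15 concentrations, triplicates.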

[3] = qHTS assay to identify small molecule agonists of the estrogen receptor alpha (ER-alpha) signaling pathway in the presence of an antagonist - cell viability counter screen (AID 1259386);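 note: series mostly up to about 92 µM; cells exposed to compounds for 22 h at 37 °C before the viability read; nearly all actives have a fitted effect of over 30% in size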
In short: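 Cell viability in VM7Luc4E2 cells (endogenous full-length ER-alpha) measured by CellTiter-Fluor fluorescence in the same wells as the luciferase screen. Cells pre-cultured 5 days in charcoal-stripped serum, then treated 22 h with compounds at 15 concentrations plus 10.0nM ICI-182,780.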

[4] = molecular target: Progesterone receptor (Homo sapiens) (UniProt P06401); test: qHTS assay to identify small molecule agonists of the progesterone receptor (PR) signaling pathway (AID 1346784; calls by dose curve; note: nearly all actives have a fitted effect of over 30% in size)
Sequence of Progesterone receptor (Homo sapiens) (P06401 whole entry, looked up): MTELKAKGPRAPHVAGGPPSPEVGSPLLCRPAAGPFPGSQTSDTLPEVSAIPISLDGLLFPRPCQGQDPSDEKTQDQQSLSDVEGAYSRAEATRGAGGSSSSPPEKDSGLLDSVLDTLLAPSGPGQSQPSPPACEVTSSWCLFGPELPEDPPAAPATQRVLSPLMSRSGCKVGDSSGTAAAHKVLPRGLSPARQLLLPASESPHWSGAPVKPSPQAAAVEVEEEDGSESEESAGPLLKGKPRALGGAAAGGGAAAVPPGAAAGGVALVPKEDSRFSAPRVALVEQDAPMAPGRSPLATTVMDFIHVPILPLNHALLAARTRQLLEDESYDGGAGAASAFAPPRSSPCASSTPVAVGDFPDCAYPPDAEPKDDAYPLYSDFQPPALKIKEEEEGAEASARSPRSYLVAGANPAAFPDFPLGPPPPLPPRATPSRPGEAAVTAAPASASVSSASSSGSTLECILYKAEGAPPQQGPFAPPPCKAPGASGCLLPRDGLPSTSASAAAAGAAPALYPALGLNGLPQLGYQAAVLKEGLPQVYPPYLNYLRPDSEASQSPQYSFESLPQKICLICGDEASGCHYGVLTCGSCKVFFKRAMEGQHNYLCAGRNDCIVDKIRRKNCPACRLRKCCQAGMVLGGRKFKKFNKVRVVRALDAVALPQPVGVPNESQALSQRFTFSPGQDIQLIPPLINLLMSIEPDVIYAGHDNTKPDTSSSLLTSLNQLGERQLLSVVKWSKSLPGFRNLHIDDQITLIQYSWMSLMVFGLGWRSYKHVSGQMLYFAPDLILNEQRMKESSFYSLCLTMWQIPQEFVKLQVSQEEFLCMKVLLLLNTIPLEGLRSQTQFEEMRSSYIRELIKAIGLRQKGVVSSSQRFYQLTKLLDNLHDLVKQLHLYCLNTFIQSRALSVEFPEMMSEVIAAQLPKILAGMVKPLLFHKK
In short: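 Compounds were tested for PR agonism in HEK 293T cells bearing a beta-lactamase gene under UAS control. Treatment lasted 16 hr at 37C; signal came from fluorescence of a FRET substrate.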

[5] = molecular target: Progesterone receptor (Homo sapiens) (UniProt P06401); test: qHTS assay to identify small molecule antagonists of the progesterone receptor (PR) signaling pathway (AID 1346795; active = well fitted inhibition curve with a large enough effect in the signal ratio in the repeat runs, not every such curve was filed as active; the % refers to the signal ratio; note: potency is the fitted concentration of half-maximal effect)
In short: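 In HEK293T cells bearing the PR-UAS-bla reporter, compound effects on promegestone-driven (1 nM) beta-lactamase expression are assessed after 16 hr using a fluorescent FRET substrate incubated 2 hr at room temperature.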

[6] = qHTS assay to identify small molecule agonists of the progesterone receptor (PR) signaling pathway - cell viability counter screen (AID 1346799; calls by dose curve; note: nearly all actives have a fitted effect of over 45% in size)
In short: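 Here, 3,000 PR-UAS-bla HEK293T cells per well were treated with compounds for 16 hr after a 6 hr preincubation at 37C and 5% CO2; cell viability is the CellTiter-Glo luminescence signal.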

[7] = qHTS assay to identify small molecule antagonists of the TGF-beta/Smad signaling pathway - cell viability counter screen (AID 1346824); note: nearly all actives have a fitted effect of over 50% in size
In short: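 SBE-bla HEK 293T cells, incubated overnight, then compound plus 0.25 ng/mL TGF-beta1 (stock added) for 5 hr at 37 C. Viability was read in the same wells by CellTiter-Glo luminescence after 30 min at room temperature.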

[8] = qHTS assay to identify small molecule agonists of the TGF-beta/Smad signaling pathway - cell viability counter screen (AID 1346829); note: top concentration of the series differs between compounds; nearly all actives have a fitted effect of over 45% in size
In short: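 CellTiter-Glo luminescence readout; SBE-bla HEK 293T cells, overnight plating, compound 5 hr at 37 C/5% CO2, then bla substrate 2 hr RT, then CellTiter-Glo 30 min RT.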

[9] = qHTS assay to identify small molecule agonists of the TGF-beta/Smad signaling pathway (AID 1346859; active = well fitted activation curve with a large enough effect in the signal ratio in the repeat runs, not every such curve was filed as active; the % refers to the signal ratio; note: series mostly up to about 77 µM)
In short: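 Each well held 4,000 SBE-bla HEK 293T cells incubated overnight before compound addition; 5 hr later the cleavable FRET substrate went on for 2 hr at room temperature, and fluorescence was read at two emissions.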

[10] = molecular target: Thyrotropin-releasing hormone receptor (Homo sapiens) (UniProt P34981); test: qHTS assay to identify small molecule antagonists of the thyrotropin-releasing hormone receptor (TRHR) signaling pathway (AID 1346877; active = well fitted inhibition curve with a large enough effect in the repeat runs, not every such curve was filed as active; note: series mostly up to about 51 µM)
Sequence of Thyrotropin-releasing hormone receptor (Homo sapiens) (P34981 whole entry, looked up): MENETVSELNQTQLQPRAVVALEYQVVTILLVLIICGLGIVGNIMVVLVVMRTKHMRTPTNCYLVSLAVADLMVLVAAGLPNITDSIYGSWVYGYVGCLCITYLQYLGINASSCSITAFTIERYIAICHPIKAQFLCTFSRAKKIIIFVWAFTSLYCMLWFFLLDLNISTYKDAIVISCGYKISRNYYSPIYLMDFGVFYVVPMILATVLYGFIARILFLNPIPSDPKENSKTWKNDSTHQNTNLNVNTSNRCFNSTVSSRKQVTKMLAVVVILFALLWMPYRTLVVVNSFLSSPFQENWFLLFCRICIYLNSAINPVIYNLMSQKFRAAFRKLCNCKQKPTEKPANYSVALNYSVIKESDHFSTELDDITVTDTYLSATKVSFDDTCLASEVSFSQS
In short: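 TRHR-expressing HEK293 cells loaded with calcium dye for 2 h at 37 C; compounds pre-incubated 5 min at room temperature before TRH challenge at 1 nM final. Intracellular calcium fluorescence read kinetically for 3 min; 15 concentrations in triplicate.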

[11] = molecular target: Thyrotropin-releasing hormone receptor (Homo sapiens) (UniProt P34981); test: qHTS assay to identify small molecule agonists of the thyrotropin-releasing hormone receptor (TRHR) signaling pathway (AID 1346891; calls by dose curve; note: series mostly up to about 58 µM)
In short: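 Screening of agonists relied on calcium signalling in HEK293 cells expressing human TRHR: dye loading 2 h at 37 °C preceded compound addition and a 3-min fluorescence time course.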

[12] = Human pregnane X receptor (PXR) small molecule agonists, qHTS cell viability counter screen (AID 1346977); note: nearly all actives have a fitted effect of over 50% in size
In short: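 Tox21 qHTS format; PXR-Luc HepG2, 2,000/well, charcoal-stripped FBS 5%. Cpd exposure 24hr. Read: CellTiter-Fluor fluorescence, multiplexed with luciferase.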

[13] = Caspase-3/7 induction in HepG2 cells by small molecules, qHTS assay (AID 1346978); note: nearly all actives have a fitted effect of over 15% in size
In short: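 Wild-type HepG2 cells, 2,000/well, settled 5 hr at 37 C and 5% CO2, then compound-treated for 17 hr; caspase-3/7 activity read by luminescent Caspase-Glo 3/7 after 30 min at room temperature.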

[14] = Caspase-3/7 induction in CHO-K1 cells by small molecules, qHTS cell viability counter screen (AID 1346979); note: nearly all actives have a fitted effect of over 35% in size
In short: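 CellTiter-Fluor viability check, qHTS format: wild-type CHO-K1, 16hr compound treatment, 1hr reagent incubation, fluorescence read.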

[15] = Caspase-3/7 induction in CHO-K1 cells by small molecules, qHTS assay (AID 1346980); note: nearly all actives have a fitted effect of over 15% in size
In short: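 Wild-type CHO-K1 cells exposed to compounds for 17hr at 37 C, 5% CO2. Caspase-3/7 activity then measured by Caspase-Glo 3/7 luminescence after 30min at room temperature.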

[16] = Caspase-3/7 induction in HepG2 cells by small molecules, qHTS cell viability counter screen (AID 1346981); note: series mostly up to about 92 µM; nearly all actives have a fitted effect of over 30% in size
In short: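 Wild-type HepG2 cells, 2,000/well, settled 5 hr at 37 C, 5% CO2 before compound addition. Viability read by CellTiter-Fluor fluorescence, reagent added after 16 hr compound exposure, then 1 hr at 37C, in the same wells as the caspase read.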

[17] = molecular target: Thyrotropin receptor (Homo sapiens) (UniProt P16473); test: qHTS assay to identify small molecule antagonists of the thyroid stimulating hormone receptor (TSHR) signaling pathway (AID 1259385; calls by dose curve; note: nearly all actives have a fitted effect of over 20% in size)
Sequence of Thyrotropin receptor (Homo sapiens) (P16473 whole entry, looked up): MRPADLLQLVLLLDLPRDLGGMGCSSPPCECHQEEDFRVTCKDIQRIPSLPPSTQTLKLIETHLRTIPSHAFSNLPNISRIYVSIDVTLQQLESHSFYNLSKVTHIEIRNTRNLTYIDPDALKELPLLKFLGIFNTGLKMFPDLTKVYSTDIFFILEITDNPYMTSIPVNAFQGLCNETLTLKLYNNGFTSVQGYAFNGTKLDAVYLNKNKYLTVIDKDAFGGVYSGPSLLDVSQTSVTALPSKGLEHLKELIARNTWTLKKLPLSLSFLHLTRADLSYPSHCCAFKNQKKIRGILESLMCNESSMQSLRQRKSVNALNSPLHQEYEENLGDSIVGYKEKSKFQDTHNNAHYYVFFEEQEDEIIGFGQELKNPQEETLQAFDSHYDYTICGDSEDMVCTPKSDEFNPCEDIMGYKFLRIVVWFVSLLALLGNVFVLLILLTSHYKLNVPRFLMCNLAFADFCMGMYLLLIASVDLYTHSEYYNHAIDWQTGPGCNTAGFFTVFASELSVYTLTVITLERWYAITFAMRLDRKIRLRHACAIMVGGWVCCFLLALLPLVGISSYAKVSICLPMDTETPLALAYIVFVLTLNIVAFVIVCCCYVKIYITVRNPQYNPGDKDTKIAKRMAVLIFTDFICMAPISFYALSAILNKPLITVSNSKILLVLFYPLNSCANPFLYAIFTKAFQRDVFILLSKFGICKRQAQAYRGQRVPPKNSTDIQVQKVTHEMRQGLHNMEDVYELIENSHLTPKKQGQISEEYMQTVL
In short: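 TSHR-HEK293 cells (800/well) plated 18 h, then compounds with Ro20-1724 and TSH at 1.5 ng/mL final, 30 min at room temperature. cAMP quantified by HTRF (cAMP-d2/anti-cAMP-cryptate, 1 h); 15 concentrations in triplicate.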

[18] = qHTS assay to identify small molecule antagonists of the progesterone receptor (PR) signaling pathway - cell viability counter screen (AID 1346798); note: series mostly up to about 92 µM; nearly all actives have a fitted effect of over 50% in size
In short: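 Following a 4 hr attachment, PR-UAS-bla HEK293T cells in charcoal-stripped FBS medium were exposed to compounds with R5020 for 16 hr; CellTiter-Glo was added and luminescence read after 30 min at room temperature.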
% is set by controls: 0 for no effect and ±100 for the full control effect.

C=C(C)C(=O)OC1CC(C)CC(C)(C)C1 (configuration not stated)
inactive: outcome [1] | outcome [2] | Potency [3] | Potency [4] | Potency [5] | Potency [6] | outcome [7] | outcome [8] | outcome [9] | outcome [10] | outcome [11] | Potency [12] | outcome [13] | Potency [14] | outcome [15] | Potency [16]

CN(C1CCCCC1)S(=O)(=O)c1ccccc1N
active: Potency [5] 17.2 µM
inactive: outcome [1] | outcome [2] | outcome [17] | Potency [3] | Potency [18] | Potency [6] | outcome [7] | outcome [8] | outcome [9] | outcome [10] | outcome [11] | Potency [12] | outcome [13] | Potency [14] | outcome [15] | Potency [16]

c1ccc(CNc2ncnc3nc[nH]c23)cc1
inactive: outcome [1] | outcome [2] | outcome [17] | Potency [3] | Potency [4] | Potency [5] | outcome [7] | outcome [8] | outcome [9] | outcome [10] | outcome [11] | outcome [13] | Potency [14] | outcome [15] | Potency [16]

C=C(C)[C@@H]1CC[C@@H](C)C[C@@H]1O
inactive: outcome [1] | outcome [2] | outcome [17] | Potency [3] | Potency [4] | Potency [5] | Potency [18] | outcome [7] | outcome [8] | outcome [9] | Potency [12] | outcome [13] | Potency [14] | outcome [15] | Potency [16]

O=C(O)Cc1cccc(-c2cc(CCCCCCc3ccc(O[C@H]4O[C@H](CO)[C@@H](O)[C@H](O)[C@@H]4O)c(-c4cccc(CC(=O)O)c4)c3)ccc2O[C@H]2O[C@H](CO)[C@@H](O)[C@H](O)[C@@H]2O)c1
inactive: activity change, negative = cytotoxicity [1] 7.67% [at 0.349 µM] | cAMP activity change [2] -6.17% [at 0.349 µM] | activity change, negative = inhibition [17] -1.92% [at 0.349 µM] | activity change, negative = cytotoxicity [3] 4.6% [at 0.349 µM] | activation [4] 1.15% [at 0.349 µM] | activity change, negative = inhibition [5] 0.629% [at 0.348 µM] | activity change, negative = cytotoxicity [18] 8.15% [at 0.348 µM] | viability change, negative = cytotoxic [7] 10.9% [at 0.29 µM] | activity change, negative = cytotoxicity [8] 10.8% [at 0.29 µM] | activation [9] -0.374% [at 0.29 µM] | activity, negative = inhibition [10] 0.417% [at 0.194 µM] | activation [11] -0.342% [at 0.218 µM] | activity change, negative = cytotoxicity [12] 17.5% [at 0.349 µM] | caspase activation [13] 0.734% [at 0.349 µM] | activity change, negative = cytotoxicity [14] 2.17% [at 0.349 µM] | caspase-3/7 activation [15] 1.55% [at 0.349 µM] | activity change, negative = cytotoxicity [16] 2.65% [at 0.349 µM]

CCC(=O)OCCC(C)CCC=C(C)C (configuration not stated)
inactive: outcome [1] | outcome [2] | outcome [17] | Potency [3] | Potency [5] | Potency [18] | Potency [6] | outcome [7] | outcome [8] | outcome [9] | Potency [12] | outcome [13] | Potency [14] | outcome [15] | Potency [16]

CCCCCCCCCCCCCCCC(=O)NCCO
inactive: outcome [1] | outcome [2] | outcome [17] | Potency [3] | Potency [4] | Potency [5] | Potency [18] | outcome [7] | outcome [8] | outcome [9] | outcome [10] | outcome [11] | Potency [12] | outcome [13] | Potency [14] | outcome [15] | Potency [16]
